Data taken from PubChem BioAssay.
The source made the active and inactive calls.

Assays:
[1] = small molecules captured by biotinylated probe aFSTL3 – biochemical, small-molecule microarray, fluorescence 635/667, stem cell growth factor project, primary screen (AID 1064); settings: higher = more signal;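 note: measures binding of the biotinylated anti-FSTL3 antibody to printed compounds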
[2] = binders from COS7 lysate, DM2A8 probe, primary screen, torsin A project, cell lysate, small-molecule microarray, fluorescence 635/667 (AID 1065); settings: higher = more signal, COS7 lysate expressing mutant human TOR1A
[3] = small molecules captured by biotinylated probe aFGF2 – biochemical, small-molecule microarray, fluorescence 635/667, stem cell growth factor project, primary screen (AID 1067); settings: higher = more signal;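 note: measures binding of biotinylated aFGF2 protein to printed compounds on slides; z-score merges feature fluorescence and signal-to-noise across triplicate slides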
[4] = small molecules captured by biotinylated probe aFGF10 – biochemical, small-molecule microarray, fluorescence 635/667, stem cell growth factor project, primary screen (AID 1071); settings: higher = more signal;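 note: score merges 667 nm spot intensity and signal to noise from triplicate slides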
[5] = target: Neurogenic locus notch homolog protein 2 (Homo sapiens) (UniProt Q04721); assay: small molecules binding Notch2 protein – biochemical, small-molecule microarray, 635 nm fluorescence, stem cell growth factors, primary screen (AID 1073); settings: higher = more signal
[6] = target: Pro-neuregulin-1, membrane-bound isoform (Homo sapiens) (UniProt Q02297); assay: small molecules binding neuregulin-1 protein – biochemical, small-molecule microarray, fluorescence 635/667, psychiatric disease protein project, primary screen (AID 1075); settings: NRG1 binding, 635 nm fluorescence, higher = more signal;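 note: score combines 667 nm spot fluorescence with signal to noise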
[7] = tested on: Neuregulin-1 EGF-like domain; assay: small molecules binding NRG1 EGF domain – biochemical, small-molecule microarray, 635 nm fluorescence, primary screen (AID 1081); settings: higher = more signal;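 note: binding of the protein to compounds printed on small-molecule microarray slides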
[8] = FRG1 expression reporter modulators in myotubes – cell-based, C2C12 myotubes, firefly/Renilla luciferase, luminescence, FRG1 inhibition for FSHD, primary screen (AID 1084); settings: FRG1 promoter luciferase, higher = more signal, called active from +8 up or from −8 down
[9] = small molecules captured by biotinylated probe aFST – biochemical, small-molecule microarray, fluorescence 635/667, stem cell growth factor project, primary screen (AID 1086); settings: higher = more signal;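 note: score merges 667 nm fluorescence with signal-to-noise of each printed compound spot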
[10] = binders of probe aHhip on microarray, primary screen, stem cell growth factor project, biochemical, small-molecule microarray, fluorescence 635/667 (AID 1087); settings: higher = more signal;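 note: score merges spot fluorescence at 667nm with spot signal to noise ratio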

Sequence of Pro-neuregulin-1, membrane-bound isoform (Homo sapiens) (Q02297 whole entry, looked up, the tested form may be a part, canonical isoform): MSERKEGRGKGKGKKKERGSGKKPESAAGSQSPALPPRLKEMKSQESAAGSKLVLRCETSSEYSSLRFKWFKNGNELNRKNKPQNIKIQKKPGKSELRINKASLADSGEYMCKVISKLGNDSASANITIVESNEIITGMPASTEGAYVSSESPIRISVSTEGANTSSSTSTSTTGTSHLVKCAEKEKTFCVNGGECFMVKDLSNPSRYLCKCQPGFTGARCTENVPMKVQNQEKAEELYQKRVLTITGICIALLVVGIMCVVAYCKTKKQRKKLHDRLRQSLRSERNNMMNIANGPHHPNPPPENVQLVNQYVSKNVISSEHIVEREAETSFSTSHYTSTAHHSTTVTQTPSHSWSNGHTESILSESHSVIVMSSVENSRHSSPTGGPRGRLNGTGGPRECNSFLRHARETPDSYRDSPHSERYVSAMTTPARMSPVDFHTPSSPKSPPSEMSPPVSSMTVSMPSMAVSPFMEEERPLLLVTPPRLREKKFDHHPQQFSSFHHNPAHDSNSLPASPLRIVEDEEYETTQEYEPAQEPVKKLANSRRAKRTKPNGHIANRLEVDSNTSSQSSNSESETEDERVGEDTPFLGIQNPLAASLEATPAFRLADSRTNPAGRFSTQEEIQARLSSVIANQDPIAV
Sequence of Neurogenic locus notch homolog protein 2 (Homo sapiens) (Q04721 whole entry, looked up, canonical isoform): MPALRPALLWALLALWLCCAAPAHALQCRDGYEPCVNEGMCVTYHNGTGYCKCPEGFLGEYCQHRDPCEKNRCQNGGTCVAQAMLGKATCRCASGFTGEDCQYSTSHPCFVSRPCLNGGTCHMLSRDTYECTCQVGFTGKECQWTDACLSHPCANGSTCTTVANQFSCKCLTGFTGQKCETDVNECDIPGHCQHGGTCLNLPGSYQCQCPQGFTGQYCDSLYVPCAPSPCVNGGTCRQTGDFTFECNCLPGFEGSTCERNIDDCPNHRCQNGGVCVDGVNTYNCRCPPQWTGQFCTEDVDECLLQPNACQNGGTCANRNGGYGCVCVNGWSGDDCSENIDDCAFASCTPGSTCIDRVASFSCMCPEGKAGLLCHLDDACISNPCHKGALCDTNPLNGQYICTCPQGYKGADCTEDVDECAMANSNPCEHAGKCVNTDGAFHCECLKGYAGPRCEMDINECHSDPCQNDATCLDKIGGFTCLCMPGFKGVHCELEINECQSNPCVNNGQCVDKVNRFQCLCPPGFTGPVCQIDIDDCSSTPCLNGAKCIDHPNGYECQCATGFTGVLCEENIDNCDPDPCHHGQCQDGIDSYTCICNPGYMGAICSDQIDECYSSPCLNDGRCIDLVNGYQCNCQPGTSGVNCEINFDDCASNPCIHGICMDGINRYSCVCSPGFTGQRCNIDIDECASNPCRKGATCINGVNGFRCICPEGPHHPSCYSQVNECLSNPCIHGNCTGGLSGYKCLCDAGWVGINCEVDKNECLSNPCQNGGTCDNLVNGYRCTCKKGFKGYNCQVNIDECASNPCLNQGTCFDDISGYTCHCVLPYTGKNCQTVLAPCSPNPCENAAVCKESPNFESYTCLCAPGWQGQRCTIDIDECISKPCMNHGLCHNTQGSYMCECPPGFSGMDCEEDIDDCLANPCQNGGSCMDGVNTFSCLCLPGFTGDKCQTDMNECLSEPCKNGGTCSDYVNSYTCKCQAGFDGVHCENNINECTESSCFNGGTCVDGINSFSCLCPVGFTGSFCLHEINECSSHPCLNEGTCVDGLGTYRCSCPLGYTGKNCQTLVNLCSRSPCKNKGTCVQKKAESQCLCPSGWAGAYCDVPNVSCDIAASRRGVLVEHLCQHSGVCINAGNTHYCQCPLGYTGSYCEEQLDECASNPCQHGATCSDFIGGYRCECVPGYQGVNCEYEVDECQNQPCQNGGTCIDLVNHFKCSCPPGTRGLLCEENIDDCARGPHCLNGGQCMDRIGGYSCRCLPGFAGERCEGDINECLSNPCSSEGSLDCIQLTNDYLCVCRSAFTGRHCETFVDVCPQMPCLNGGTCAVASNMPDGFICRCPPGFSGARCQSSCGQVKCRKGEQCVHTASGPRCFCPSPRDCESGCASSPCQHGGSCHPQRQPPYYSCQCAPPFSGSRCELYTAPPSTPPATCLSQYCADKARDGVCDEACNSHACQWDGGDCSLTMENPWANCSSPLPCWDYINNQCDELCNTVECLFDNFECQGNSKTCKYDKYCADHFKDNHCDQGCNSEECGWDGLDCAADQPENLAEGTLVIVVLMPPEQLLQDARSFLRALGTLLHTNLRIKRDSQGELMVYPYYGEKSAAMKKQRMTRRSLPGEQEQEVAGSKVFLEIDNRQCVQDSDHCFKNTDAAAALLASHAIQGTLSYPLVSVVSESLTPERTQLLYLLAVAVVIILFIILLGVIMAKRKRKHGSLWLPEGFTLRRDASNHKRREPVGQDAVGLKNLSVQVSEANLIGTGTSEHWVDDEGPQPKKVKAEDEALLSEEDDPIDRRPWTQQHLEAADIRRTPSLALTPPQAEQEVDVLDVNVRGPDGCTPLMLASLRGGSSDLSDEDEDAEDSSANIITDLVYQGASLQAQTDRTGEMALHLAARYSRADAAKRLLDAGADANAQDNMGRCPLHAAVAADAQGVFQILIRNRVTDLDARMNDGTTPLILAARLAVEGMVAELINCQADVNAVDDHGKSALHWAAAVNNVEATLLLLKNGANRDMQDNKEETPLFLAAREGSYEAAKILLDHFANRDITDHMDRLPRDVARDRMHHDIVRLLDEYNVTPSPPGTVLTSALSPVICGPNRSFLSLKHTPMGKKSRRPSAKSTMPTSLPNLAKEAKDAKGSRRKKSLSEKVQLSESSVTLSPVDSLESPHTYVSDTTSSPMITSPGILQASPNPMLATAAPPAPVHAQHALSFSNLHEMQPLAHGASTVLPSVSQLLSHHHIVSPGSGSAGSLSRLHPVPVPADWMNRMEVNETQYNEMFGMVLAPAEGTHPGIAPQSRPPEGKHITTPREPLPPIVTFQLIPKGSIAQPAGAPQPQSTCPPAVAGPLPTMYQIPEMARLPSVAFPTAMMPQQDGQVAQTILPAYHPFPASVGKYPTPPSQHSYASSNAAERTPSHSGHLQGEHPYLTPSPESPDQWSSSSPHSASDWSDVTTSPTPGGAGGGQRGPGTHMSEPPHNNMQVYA

Row | Compound | composite z-score [1] | composite z-score [2] | composite z-score [3] | composite z-score [4] | composite z-score [5] | composite z-score [6] | composite z-score [7] | z-score [8] | composite z-score [9] | composite z-score [10]
1 | COCC1C2CC[C@H]3C(OCc4ccc(OC)cc4)OC[C@]4(C)[C@H]3C2=C(CN4C(=O)OC(C)(C)C)[C@H](C)C1COC (stereo not given in full) | -0.163 | 0.0867 | 0.142 | 1.09 | 1.72 | 1.73 | 1.18 | -0.31 (inactive) | 0.993 | -0.164
2 | C=C(COC)C(=O)CC[C@H](OC(=O)c1cccnc1)c1ccc(CO)o1 | -0.403 | -0.049 | -0.124 | 0.842 | 0.574 | 0.57 | 1.12 | 0.292 (inactive) | 0.34 | -0.0994
3 | CCCCCCCCCCC(O)C1C=CC2C(=O)N(c3ccccc3)C(=O)C2N1Nc1ccccc1F (stereo not given) | 0.51 | -0.165 | -0.0647 | 0.183 | -0.503 | 1.22 | 0.586 | 0.15 (inactive) | -0.08 | -0.185
4 | O=C1NC(=O)C2C1C=CC(C(O)c1ccccn1)N2Nc1ccc(Cl)cc1Cl (stereo not given) | -0.0358 | -0.0795 | -0.0132 | 0.895 | 1.16 | 1.36 | 0.626 | 0.362 (inactive) | 0.737 | 0.154
5 | COC(=O)C(CC#Cc1ccc2c(c1)[C@]1(C(=O)N2)[C@H](C(=O)Nc2nc3ccccc3s2)[C@H]2C(=O)O[C@H](c3ccccc3)[C@H](c3ccccc3)N2[C@@H]1c1ccc(OCCO)cc1)C(=O)OC | 0.156 | 0.444 | -0.0036 | 1.05 | 1.4 | 1.87 | 1.24 | 1.9 (inactive) | 0.846 | -0.137
6 | COCCOC(=O)N1C(=O)[C@@]2(c3cc(C#CCC(C(=O)OC)C(=O)OC)ccc31)[C@H](C(=O)NC[C@H](O)c1ccccc1)[C@H]1C(=O)O[C@H](c3ccccc3)[C@H](c3ccccc3)N1[C@@H]2c1ccc(OCCO)cc1 | -0.341 | 0.0051 | -0.113 | 0.245 | 0.917 | 0.161 | 1.23 | 0.856 (inactive) | 0.5 | -0.0994
7 | C=CC[C@H](OC(=O)Nc1ccc(SC)cc1)c1ccc(OCCO)cc1 | 0.339 | 0.0366 | -0.107 | -0.85 | -1.2 | 0.958 | 1.07 | 8.37 (active) | -0.413 | -0.0994
8 | COCCOC(=O)N1C(=O)[C@@]2(c3ccccc31)[C@H](c1ccc(OCCO)cc1)N1[C@H](c3ccccc3)[C@H](c3ccccc3)OC(=O)[C@H]1[C@@H]2C(=O)N1CCCCCCC1 | 4.01 | 2.82 | 1.05 | 1.52 | 1.86 | 3.07 | 1.54 | -3.1 (inactive) | 3.82 | 2.75
9 | [N-]=[N+]=NCc1ccccc1C[C@]1(C(=O)N2CCOCC2)COC(c2ccc(OCCCO)cc2)=N1 | 0.518 | 0.456 | 0.083 | 0.973 | 0.626 | 1.02 | 1.24 | -2.87 (inactive) | 0.73 | -0.0237
10 | CCCCC(=C=CC[C@H](O)c1ccc(OCCO)cc1)C[C@H](O)c1cc(Cl)cc(Cl)c1O | -0.268 | 0.092 | -0.186 | 0.214 | 0.323 | 1.05 | 0.965 | -2 (inactive) | 0.236 | -0.264
11 | C=C(COC)C(=O)CC[C@H](OC(C)=O)c1ccc(OCCO)cc1 | -0.198 | -0.722 | -0.0533 | 1.21 | -0.189 | -0.0732 | 1.1 | 1.08 (inactive) | 0.375 | -0.191
